Here are results for 21 compounds from PubChem BioAssay (EPA / NIEHS).

Activity calls are given as the source filed them. The calls were made as follows: active = hit-call score of the fitted dose curve at least 0.9, where 1 is the maximum; inactive = score below 0.9.

Test [1] is described as follows: ATG_NFI_CIS: Attagene CIS-FACTORIAL HepG2 Assay for human Nuclear Factor I (NFI) (AID 2282989). The settings on record: HepG2 cis-regulatory reporter, NFI response element transcription; actives raise or lower the signal. An outline of the steps:
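Reporter transcription driven by endogenous transcription factors in HepG2 cells; 24 h treatment. Quantitation by labelled RT-PCR fragments on capillary electrophoresis, gain- or loss-of-signal relative to DMSO.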

For test [2], the target named is Myc proto-oncogene protein (Homo sapiens) (UniProt P01106). Put plainly: ATG_Myc_CIS: Attagene CIS-FACTORIAL HepG2 Assay for human Myelocytomatosis (Myc) Proto-Oncogene Transcription Factor (AID 2282990). The settings on record: HepG2, Attagene cis-reporter transcription factor activity; actives raise or lower the signal. An outline of the steps:
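Fluorescence intensity of reporter-specific cDNA fragments, separated by capillary electrophoresis, gives the signal. Transfected HepG2 cells carrying cis-promoter reporter constructs are incubated with compound for 24 h; DMSO serves as baseline.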

A short description of test [3]: ATG_NF_kB_CIS: Attagene CIS-FACTORIAL HepG2 Assay for human Nuclear Factor Kappa B (NF-kB) (AID 2282991). The settings on record: HepG2 Attagene cis-factorial NF-kB reporter mRNA; actives raise or lower the signal. The method in brief:
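Measures mRNA induction of an NF-kB-responsive cis-element reporter in HepG2 cells transfected with multiple reporter units, sampled 24 h post-dosing; quantified by fluorescence after RT-PCR and capillary electrophoresis, fitted for activation or inhibition against DMSO.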

The nature of test [4]: ATG_NRF2_ARE_CIS: Attagene CIS-FACTORIAL HepG2 Assay for human Nuclear Factor Erythroid 2 Related Factor 2 (NFR2) response to Antioxidant Response Elements (ARE) (AID 2282992).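 As to AC50: reporter mRNA level measured by RT-PCR and capillary electrophoresis fluorescence.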 The settings on record: HepG2 Attagene ARE/NRF2 reporter, transcription factor activity; actives raise or lower the signal. An outline of the steps: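 HepG2 cells transiently transfected with multiplexed cis-regulated reporter transcription units measure endogenous transcription factor activity. Reporter mRNA at 24 h is quantified by RT-PCR, fluorescent labelling and capillary electrophoresis, with bidirectional fitting relative to DMSO.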

Test [5] can be described thus: ATG_Oct_MLP_CIS: Attagene CIS-FACTORIAL HepG2 Assay for human Octamer-Binding Transcription Factor (Oct) (AID 2282993). The settings on record: HepG2 Attagene cis-factorial Oct reporter, mRNA; actives raise or lower the signal. The method in brief:
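Transfected HepG2 cells, 24 h treatment. Reporter mRNA quantified by RT-PCR–capillary electrophoresis; bidirectional fitting against DMSO.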

A short description of test [6]: BSK_3C_uPAR: BioMAP Diversity Plus: 3C Assay for Urokinase-type plasminogen activator receptor (uPAR) Biomarker Activity (AID 2282998). The settings on record: BioMAP 3C HUVEC, uPAR biomarker ELISA; actives raise or lower the signal. An outline of the steps: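 Readout: ELISA for surface uPAR. System: human umbilical vein endothelial primary cells, 24 h after chemical exposure. Analysis: bidirectional fit, DMSO baseline.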

The nature of test [7]: BSK_3C_VCAM1: BioMAP Diversity Plus: 3C Assay for Vascular cell adhesion molecule 1 (VCAM1) Biomarker Activity (AID 2282999). The settings on record: BioMAP 3C HUVEC, VCAM1 ELISA, cytokine-stimulated; actives raise or lower the signal. The method in brief: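 Human umbilical vein endothelial cells (3C system), biomarker read by ELISA 24 h after dosing; bidirectional fit against DMSO baseline. Cytotoxicity tracked by SRB total-protein staining in parallel cultures at biomarker time.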

A short description of test [8]: BSK_4H_Eotaxin3: BioMAP Diversity Plus: 4H Assay for Eotaxin 3 Biomarker Activity (AID 2283000).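 As to outcome: CCL26 protein level quantified by ELISA in parallel with SRB cytotoxicity check.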 The settings on record: primary human endothelial cells (HUVEC); actives raise or lower the signal. An outline of the steps:
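Endothelial primary cells (human umbilical vein) exposed to compound for 24 h. ELISA detection of Eotaxin-3.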

Test [9] concerns the target Cellular tumor antigen p53 (Homo sapiens) (UniProt P04637). Description: ATG_p53_CIS: Attagene CIS-FACTORIAL HepG2 Assay for human p53 Transcription Factor (AID 2282994). The settings on record: HepG2 p53 cis-element reporter, Attagene mRNA; actives raise or lower the signal. The method in brief:
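HepG2 cells transiently transfected with multiplexed cis-regulated reporter transcription units read endogenous TF activity. After 24 h compound exposure, reporter mRNA was quantified by RT-PCR, fluorescent labelling, HpaI digestion and capillary electrophoresis; bidirectional fits versus DMSO baseline.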

The nature of test [10]: BSK_3C_TissueFactor: BioMAP Diversity Plus: 3C Assay for Tissue Factor Biomarker Activity (AID 2282997). The settings on record: BioMAP 3C HUVEC, tissue factor biomarker readout; actives raise or lower the signal. An outline of the steps: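 Values derive from bidirectional curve fitting against DMSO of Tissue Factor ELISA signals, taken 24 h after dosing primary human umbilical vein endothelial cells.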

Chain of Myc proto-oncogene protein (Homo sapiens) (P01106 whole entry, looked up, the tested form may be a part): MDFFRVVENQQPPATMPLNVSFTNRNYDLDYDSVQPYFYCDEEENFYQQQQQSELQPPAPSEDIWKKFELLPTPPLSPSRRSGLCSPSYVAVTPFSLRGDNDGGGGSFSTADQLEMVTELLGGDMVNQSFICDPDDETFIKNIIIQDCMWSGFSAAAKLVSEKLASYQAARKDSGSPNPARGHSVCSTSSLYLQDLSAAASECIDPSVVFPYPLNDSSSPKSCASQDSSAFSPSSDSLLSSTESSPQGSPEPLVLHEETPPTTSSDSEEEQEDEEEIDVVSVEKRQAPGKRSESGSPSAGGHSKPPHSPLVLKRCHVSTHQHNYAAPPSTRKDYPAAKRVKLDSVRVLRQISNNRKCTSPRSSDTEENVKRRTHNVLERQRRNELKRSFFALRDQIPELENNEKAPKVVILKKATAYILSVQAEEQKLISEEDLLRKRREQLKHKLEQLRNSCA
Chain of Cellular tumor antigen p53 (Homo sapiens) (P04637 whole entry, looked up): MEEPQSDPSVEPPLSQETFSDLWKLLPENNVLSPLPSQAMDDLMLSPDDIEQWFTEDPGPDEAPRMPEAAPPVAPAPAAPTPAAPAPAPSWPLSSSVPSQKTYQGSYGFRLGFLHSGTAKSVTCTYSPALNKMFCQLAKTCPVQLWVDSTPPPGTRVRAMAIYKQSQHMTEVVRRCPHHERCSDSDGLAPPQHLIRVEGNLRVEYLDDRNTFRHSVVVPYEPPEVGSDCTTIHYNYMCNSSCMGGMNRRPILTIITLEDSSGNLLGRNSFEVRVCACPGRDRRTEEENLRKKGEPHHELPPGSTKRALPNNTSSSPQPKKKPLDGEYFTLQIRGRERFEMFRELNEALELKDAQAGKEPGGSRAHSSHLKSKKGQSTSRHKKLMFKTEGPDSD

`O=[N+]([O-])C(Br)(CO)CO`: the call in test [1], in test [3] and in test [4] was inactive. Besides, the concentration at half-maximal activity (AC50) was 74.6 µM (active) in [2]; 156 µM (active) in test [5]; 30.5 µM (active) in [6]; 31.1 µM (active) in [7]; 27.7 µM (active) in test [8].

As to `O=C1CCCO1`, the call in test [1], in test [2], in test [4], in test [5], in test [9] and in [10] was inactive. The outcome in test [7] and in test [8] was inactive.

As to `CN(C)c1ccccc1`, the result in [1], in test [2], in test [4], in test [5], in [9] and in [7] was inactive. Also, the result in [8] was inactive.

With `COC(=O)Nc1nc2ccccc2[nH]1`, the outcome in test [1], in [2], in test [5], in test [9], in test [10] and in test [7] was inactive. Further, the AC50 in [4] was 21.4 µM (active); in test [6], 10.9 µM (active); in test [8], 20 µM (active).

Consider `OCCCl`, for which the compound was called inactive in test [1], in [2], in [4], in test [5], in [9] and in test [10]. Also, the result in test [6], in [7] and in test [8] was inactive.

Turning to `COc1cc(C=O)cc2c1[C@H](COC(N)=O)[C@]1(OC(C)=O)ON2C[C@H]2[C@@H]1N2C(C)=O`, the half-maximal activity concentration (AC50) in [1] is 52 µM (active); in test [2] it was 7.48 µM (active); in test [4] it was 17 µM (active); in test [5], 0.179 µM (active); in [9] it was 5.95 µM (active); in [6] it was 11.6 µM (active). The AC50 in test [7] is 22.1 µM (active); in test [8] it was 6.01 µM (active).

With `Clc1ccc(Cl)c(Cl)c1`, the outcome in test [1], in test [2], in test [4], in test [5], in [9] and in test [7] was inactive. For the same compound, the result in [8] was inactive.

In the case of `Nc1cc(Cl)cc(C(=O)O)c1Cl`, the compound was called inactive in test [1], in test [2], in [4], in [5], in [9] and in [6]. The result in [7] and in [8] was inactive.

As to `c1ccc(C2CO2)cc1` (configuration not stated), the result in test [1], in test [2], in test [4], in test [5], in [9] and in test [7] was inactive. For the same compound, in test [8], the result was inactive.

On to `CCCCCCCCCCCCCN1CC(C)OC(C)C1` (configuration not stated), for which the call in [1], in [2], in test [5], in test [9], in [10] and in test [6] was inactive. Besides, the result in test [7] and in test [8] was inactive. For the same compound, in [4], the AC50 was 47 µM (active).

As to `O=P(OCCCl)(OCCCl)OCCCl`, the outcome in [1], in [2], in test [4], in test [5], in test [9] and in test [10] was inactive. Also, the outcome in test [6], in test [7] and in test [8] was inactive.

As for `CC(C)(C)OOC(C)(C)CCC(C)(C)OOC(C)(C)C`, the result in test [1], in test [2], in [5], in [9], in test [10] and in test [7] was inactive. For the same compound, the result in test [8] was inactive. The AC50 in test [4] was 75.2 µM (active).

As for `Cc1ccc([N+](=O)[O-])cc1`, the call in test [1], in [2], in [4], in test [5], in [9] and in [10] was inactive. Besides, the result in [6], in [7] and in [8] was inactive.

Take `CS(=O)(=O)NC(=O)c1cc(Oc2ccc(C(F)(F)F)cc2Cl)ccc1[N+](=O)[O-]`: the outcome in test [1], in test [2], in test [4], in [5], in test [9] and in test [10] was inactive. Also, the result in test [7] and in [8] was inactive.

`O=C(O)C1C2CCC(O2)C1C(=O)O` (configuration not stated): the call in test [1], in test [2], in test [10], in test [6] and in [8] was inactive. Also, the AC50 in test [4] is 34.7 µM (active); in test [5], 75.4 µM (active); in test [9] it was 100 µM (active); in [7], 21 µM (active).

In the case of `N#CC(Br)Br`, the outcome in test [1], in test [2], in [3], in test [5], in test [6] and in test [7] was inactive. In addition, the outcome in [8] was inactive. In addition, the AC50 in [4] is 74.8 µM (active).

Regarding `Brc1ccc(Oc2ccccc2)cc1`, the AC50 in test [1] was 158 µM (active); in [4], 74 µM (active); in [5], 177 µM (active). The call in test [2], in test [3], in test [9], in test [7] and in [8] was inactive.

As to `Clc1ccccc1Cl`, the compound was called inactive in [1], in test [2], in [3], in test [4], in test [5] and in [10]. For the same compound, the result in [6], in test [7] and in test [8] was inactive.

For `CCOC(=O)[C@]1(c2ccccc2)Oc2ccccc2[C@@H]1N`, the AC50 was 46.4 µM (active) in [1]; 24.5 µM (active) in test [2]; 33 µM (active) in test [3]; 34.7 µM (active) in test [4]; 28.8 µM (active) in test [5]; 20 µM (active) in test [6]. Moreover, the AC50 in test [8] is 29.6 µM (active). The outcome in test [7] was inactive.

Regarding `O=C(Nc1ccccc1)c1ccccc1I`, the compound was classed as inactive in test [1], in [2], in [3], in test [5], in [10] and in [7]. For the same compound, in [8], the outcome was inactive. The AC50 in test [4] was 20.3 µM (active).

Take `C[N+](C)(C)CC1CO1` (configuration not stated): the result in [1], in test [2], in [4], in [5], in test [9] and in test [6] was inactive. Besides, the result in [7] and in test [8] was inactive.
